Laboratory results reported in PubChem BioAssay (Tox21).
Several values for one entry are separate records, joined by “and”; a condition that tells them apart may be missing. Identical values can stand only once. Results filed as inconclusive are left out. Activity calls are given as the source filed them. Unless noted, calls follow the shape of the dose curve; as a rule, active = well fitted curve in the direction sought with a large enough effect in the repeat runs; inconclusive = weak or mixed curves; inactive = no such curve, though single readings can be large; an effect the other way counts as inactive or inconclusive.

Tests used:
[1] = qHTS assay to identify small molecule agonists of the peroxisome proliferator-activated receptor delta (PPARd) signaling pathway - cell viability counter screen (AID 743211); also: % is scaled to controls: 0 for no effect and ±100 for the full control effect; nearly all actives have a fitted effect of over 55% in size
In short: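 HEK293H PPARd-bla, 3000 cells/well; 5 h preincubation 37C/5% CO2; cpd in DMSO, 17 h 37C; B/G FRET substrate 2 h RT; CellTiter-Glo 30 min RT, luminescence.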

[2] = molecular target: Peroxisome proliferator-activated receptor delta (Homo sapiens) (UniProt Q03181); assay: qHTS assay to identify small molecule agonists of the peroxisome proliferator-activated receptor delta (PPARd) signaling pathway (AID 743212; calls by dose curve;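 also: HEK293H cells with PPARd UAS beta-lactamase reporter GeneBLAzer system; % is scaled to controls: 0 for no effect and ±100 for the full control effect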)
In short: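 Steps: seed PPARd-bla HEK293H cells; incubate 5 h, 37 C, 5% CO2; add compounds in DMSO; incubate, 37 C; add LiveBLAzer B/G FRET substrate; hold 2 h at room temperature; measure fluorescence.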

[3] = molecular target: Peroxisome proliferator-activated receptor delta (Homo sapiens) (UniProt Q03181); assay: qHTS assay to identify small molecule antagonists of the peroxisome proliferator-activated receptor delta (PPARd) signaling pathway (AID 743215; active = well fitted inhibition curve with a large enough effect in the signal ratio in the repeat runs, not every such curve was filed as active; the % refers to the signal ratio;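 also: cells stimulated with agonist L165041 at 300 nM final during compound exposure; series mostly up to about 62 µM; % is scaled to controls: 0 for no effect and ±100 for the full control effect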)
In short: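 Fluorescence from cleaved LiveBLAzer B/G FRET substrate (2 h, room temperature) reports PPARd-driven beta-lactamase in HEK293H UAS-bla cells. Cells had been treated 17 h at 37 C with compound plus 300 nM final L165041.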

[4] = molecular target: Bile acid receptor (Homo sapiens) (UniProt Q96RI1); assay: qHTS assay to identify small molecule antagonists of the farnesoid-X-receptor (FXR) signaling pathway (AID 743217; active = well fitted inhibition curve with a large enough effect in the signal ratio in the repeat runs, not every such curve was filed as active; the % refers to the signal ratio; also: % is scaled to controls: 0 for no effect and ±100 for the full control effect)
In short: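 FRET fluorescence after 2 h room-temperature LiveBLAzer loading gives the readout. Prior step: FXR-bla HEK 293T cells, seeded and incubated 5 h, received test compounds plus 50 uM final CDCA for 16 h at 37 °C.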

[5] = molecular target: Bile acid receptor (Homo sapiens) (UniProt Q96RI1); assay: qHTS assay to identify small molecule agonists of the farnesoid-X-receptor (FXR) signaling pathway (AID 743220; active = well fitted activation curve with a large enough effect in the signal ratio in the repeat runs, not every such curve was filed as active; the % refers to the signal ratio; also: % is scaled to controls: 0 for no effect and ±100 for the full control effect)
In short: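 FXR-UAS-bla HEK 293T cells carrying a UAS-driven beta-lactamase reporter were plated for 5 h at 37C/5% CO2, then exposed to DMSO-dissolved Tox21 10K compounds for 16 h at 37C. A LiveBLAzer B/G FRET substrate was loaded for 2 h at room temperature before fluorescence reading.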

[6] = qHTS assay to identify small molecule antagonists of the farnesoid-X-receptor (FXR) signaling pathway - cell viability counter screen (AID 743221; active = well fitted cell-killing curve with a large enough effect in the repeat runs, not every such curve was filed as active; also: % is scaled to controls: 0 for no effect and ±100 for the full control effect; nearly all actives have a fitted effect of over 50% in size)
In short: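 Luminescence from CellTiter-Glo measures cytotoxicity in GeneBLAzer FXR-UAS-bla HEK 293T cells. Cells were exposed to compounds with 50 uM chenodeoxycholic acid (final) for 16 h at 37 C, in wells also used for the reporter readout.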

[7] = molecular target: Vitamin D3 receptor (Homo sapiens) (UniProt P11473); assay: qHTS assay to identify small molecule agonists of the vitamin D receptor (VDR) signaling pathway (AID 743222; calls by dose curve; also: % is scaled to controls: 0 for no effect and ±100 for the full control effect)
In short: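 Following 4 h attachment at 37C, VDR-bla cells (2,000 per well) received DMSO-dissolved compounds or controls. After 16 h incubation, LiveBLAzer B/G FRET substrate was added and fluorescence read 2 h later at room temperature.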

[8] = molecular target: Vitamin D3 receptor (Homo sapiens) (UniProt P11473); assay: qHTS assay to identify small molecule antagonists of the vitamin D receptor (VDR) signaling pathway (AID 743223; active = well fitted inhibition curve with a large enough effect in the signal ratio in the repeat runs, not every such curve was filed as active; the % refers to the signal ratio; also: % is scaled to controls: 0 for no effect and ±100 for the full control effect)
In short: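 Antagonist mode uses 1alpha,25-dihydroxyvitamin D3 at 3 nM final as stimulus. VDR-bla cells receive compounds in DMSO, incubate 16 h at 37C, then a beta-lactamase FRET substrate for 2 h at room temperature before fluorescence measurement.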

[9] = qHTS assay to identify small molecule agonists of the vitamin D receptor (VDR) signaling pathway - cell viability counter screen (AID 743224); also: nearly all actives have a fitted effect of over 50% in size; also: potency is read from the fitted curve at half-maximal effect
In short: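 In parallel with the bla FRET readout, cytotoxicity toward VDR-bla cells after 16 h compound exposure was assessed by CellTiter-Glo, with luminescence recorded after a 30 min room-temperature incubation.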

[10] = qHTS assay to identify small molecule antagonists of the vitamin D receptor (VDR) signaling pathway - cell viability counter screen (AID 743225); also: % is scaled to controls: 0 for no effect and ±100 for the full control effect; nearly all actives have a fitted effect of over 50% in size
In short: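 Read-out: CellTiter-Glo luminescence measured 30 min after reagent addition at room temperature. Cells were VDR-bla HEK 293T exposed 16 h at 37C, 5% CO2, to compound with 3 nM final calcitriol agonist.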

[11] = qHTS assay to identify small molecule agonists of the NFkB signaling pathway - cell viability counter screen (AID 1159515; calls by dose curve; also: series mostly up to about 61 µM; % is scaled to controls: 0 for no effect and ±100 for the full control effect; nearly all actives have a fitted effect of over 55% in size)
In short: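 Plate 2,000 NFkB-bla ME-180 cells/well; incubate overnight. Add compounds, 5 hr at 37 C. Add FRET substrate, 1.5 hr RT. Add CellTiter-Glo, 30 min RT; read luminescence.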

[12] = qHTS assay to identify small molecule agonists of the endoplasmic reticulum stress response signaling pathway (AID 1159516; active = well fitted activation curve with a large enough effect in the signal ratio in the repeat runs, not every such curve was filed as active; the % refers to the signal ratio; also: % is scaled to controls: 0 for no effect and ±100 for the full control effect)
In short: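 Beta-lactamase expression from the ER stress response element in HeLa reporter cells is quantified with the LiveBLAzer B/G FRET substrate, read at 405 nm excitation after 2 hr at room temperature, following 5 hr compound treatment at 37 C.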

[13] = qHTS assay to identify small molecule antagonists of the retinoid-related orphan receptor gamma (ROR-gamma) signaling pathway - cell viability counter screen (AID 1159520); also: % is scaled to controls: 0 for no effect and ±100 for the full control effect; nearly all actives have a fitted effect of over 50% in size
In short: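 Cytotoxicity was read from cellular ATP (CellTiter-Glo luminescence) after 16 hr at 37 C with 1 uM doxycycline induction. The inducer was added 2 hr after compound transfer to Tet-on ROR gamma CHO cells.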

[14] = molecular target: Nuclear receptor ROR-gamma (Homo sapiens) (UniProt P51449); assay: qHTS assay to identify small molecule antagonists of the retinoid-related orphan receptor gamma (ROR-gamma) signaling pathway (AID 1159521; also: nearly all actives have a fitted effect of over 50% in size; also: potency is read from the fitted curve at half-maximal effect)
In short: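 CHO Tet-on RORγ, RORE-luc reporter. Cpd 2 h pre-incubation, then dox hyclate 1 uM final, 16 h, 37 C/5% CO2. ONE-Glo luminescence; decrease = antagonist.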

[15] = qHTS assay to identify small molecule agonists of the AP-1 signaling pathway - cell viability counter screen (AID 1159525; calls by dose curve; also: nearly all actives have a fitted effect of over 55% in size)
In short: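 Intracellular ATP by Cell Titer Glo luminescence (30 min, RT) in the same ME-180 AP-1-bla wells after the 5 h compound exposure at 37 °C. Normalised to tetra n-octyl ammonium bromide and DMSO controls.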

[16] = qHTS assay to identify small molecule agonists of the AP-1 signaling pathway (AID 1159526; calls by dose curve; also: % is scaled to controls: 0 for no effect and ±100 for the full control effect)
[17] = qHTS assay to identify small molecule antagonists of the peroxisome proliferator-activated receptor delta (PPARd) signaling pathway - cell viability counter screen (AID 743213)
In short: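 Viability counter-screen, qHTS format: PPARd-bla HEK293H, L165041 300 nM final, 17 h compound exposure at 37 C, CellTiter-Glo luminescence after 30 min RT.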

[18] = qHTS assay to identify small molecule agonists of the farnesoid-X-receptor (FXR) signaling pathway - cell viability counter screen (AID 743218); also: % is scaled to controls: 0 for no effect and ±100 for the full control effect; nearly all actives have a fitted effect of over 45% in size
In short: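 Readout: CellTiter-Glo luminescence, 30 min RT, multiplexed after the FXR-bla FRET reading. HEK 293T FXR-UAS-bla cells received compound 5 h post-plating and were incubated 16 h at 37 C.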

[19] = molecular target: Retinoic acid receptor RXR-alpha (Homo sapiens) (UniProt P19793); assay: qHTS assay to identify small molecule agonists of the RXR signaling pathway (AID 1159527; calls by dose curve; also: % is scaled to controls: 0 for no effect and ±100 for the full control effect; nearly all actives have a fitted effect of over 35% in size)
In short: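 Read-out: beta-lactamase FRET ratio (405 nm excitation, 460 and 530 nm emission) after 2 hr substrate loading at room temperature. Cells were RXR-alpha-UAS-bla HEK 293T treated with compounds for 16 hr in 2% charcoal-stripped FBS medium.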

[20] = qHTS assay to identify small molecule agonists of the endoplasmic reticulum stress response signaling pathway - cell viability counter screen (AID 1159517; calls by dose curve)
In short: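 After overnight attachment, ESRE-bla HeLa cells were treated with Tox21 library compounds for 5 hr. CellTiter-Glo luminescence, read 30 min post-addition at room temperature, reported viability.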

Retinoic acid receptor RXR-alpha (Homo sapiens), sequence (P19793 whole entry, looked up): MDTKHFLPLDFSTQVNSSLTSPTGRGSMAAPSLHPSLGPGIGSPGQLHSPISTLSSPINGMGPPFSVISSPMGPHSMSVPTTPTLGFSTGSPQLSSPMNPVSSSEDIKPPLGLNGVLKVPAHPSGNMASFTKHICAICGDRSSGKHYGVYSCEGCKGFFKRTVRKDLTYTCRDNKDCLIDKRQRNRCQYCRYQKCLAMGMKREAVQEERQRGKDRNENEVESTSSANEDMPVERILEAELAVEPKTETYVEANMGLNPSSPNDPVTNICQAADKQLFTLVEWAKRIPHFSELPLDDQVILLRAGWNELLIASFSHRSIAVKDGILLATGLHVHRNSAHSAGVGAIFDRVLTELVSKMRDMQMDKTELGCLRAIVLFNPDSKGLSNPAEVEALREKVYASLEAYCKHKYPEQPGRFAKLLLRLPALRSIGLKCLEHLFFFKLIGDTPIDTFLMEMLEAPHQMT
Vitamin D3 receptor (Homo sapiens), sequence (P11473 whole entry, looked up): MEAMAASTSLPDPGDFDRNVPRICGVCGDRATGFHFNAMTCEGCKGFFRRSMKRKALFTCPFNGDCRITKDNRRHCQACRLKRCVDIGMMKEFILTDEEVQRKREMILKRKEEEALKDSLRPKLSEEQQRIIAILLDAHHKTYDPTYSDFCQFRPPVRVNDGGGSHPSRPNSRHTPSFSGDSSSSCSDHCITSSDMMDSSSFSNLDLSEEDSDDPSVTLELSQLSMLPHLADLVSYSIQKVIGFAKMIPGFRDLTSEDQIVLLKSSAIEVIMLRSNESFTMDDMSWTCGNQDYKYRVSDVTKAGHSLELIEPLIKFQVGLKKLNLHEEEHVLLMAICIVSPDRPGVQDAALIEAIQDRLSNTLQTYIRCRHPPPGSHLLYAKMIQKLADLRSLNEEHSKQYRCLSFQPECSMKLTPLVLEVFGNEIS
Bile acid receptor (Homo sapiens), sequence (Q96RI1 whole entry, looked up): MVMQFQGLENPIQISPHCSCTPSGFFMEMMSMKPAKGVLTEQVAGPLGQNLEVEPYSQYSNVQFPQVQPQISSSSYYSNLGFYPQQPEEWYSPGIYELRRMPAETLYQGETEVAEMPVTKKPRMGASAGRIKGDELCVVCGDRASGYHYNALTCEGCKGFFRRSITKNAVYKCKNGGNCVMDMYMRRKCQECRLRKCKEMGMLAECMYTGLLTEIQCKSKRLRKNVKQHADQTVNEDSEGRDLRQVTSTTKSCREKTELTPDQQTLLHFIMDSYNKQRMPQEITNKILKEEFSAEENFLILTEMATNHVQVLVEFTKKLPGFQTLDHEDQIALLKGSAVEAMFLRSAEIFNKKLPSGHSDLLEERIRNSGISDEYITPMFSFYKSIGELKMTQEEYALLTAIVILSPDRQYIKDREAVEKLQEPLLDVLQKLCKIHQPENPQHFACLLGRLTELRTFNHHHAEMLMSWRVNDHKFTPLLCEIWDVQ
Peroxisome proliferator-activated receptor delta (Homo sapiens), sequence (Q03181 whole entry, looked up): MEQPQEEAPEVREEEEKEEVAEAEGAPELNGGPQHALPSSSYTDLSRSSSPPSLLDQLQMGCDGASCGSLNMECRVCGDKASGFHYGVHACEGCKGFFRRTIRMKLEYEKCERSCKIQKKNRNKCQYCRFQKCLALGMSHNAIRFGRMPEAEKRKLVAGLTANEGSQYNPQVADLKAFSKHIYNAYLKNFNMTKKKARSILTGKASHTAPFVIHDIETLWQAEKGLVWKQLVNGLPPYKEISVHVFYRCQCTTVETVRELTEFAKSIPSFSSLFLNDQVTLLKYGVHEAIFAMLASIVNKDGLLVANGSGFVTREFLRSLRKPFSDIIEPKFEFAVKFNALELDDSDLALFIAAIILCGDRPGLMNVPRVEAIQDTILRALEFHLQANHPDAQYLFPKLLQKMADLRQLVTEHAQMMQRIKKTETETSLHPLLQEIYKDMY

O=C(Oc1ccccc1)Oc1ccccc1
inactive: Potency [1] | Potency [2] | Potency [3] | Potency [4] | Potency [5] | Potency [6] | Potency [7] | Potency [8] | Potency [9] | Potency [10] | Potency [11] | Potency [12] | Potency [13] | Potency [14] | Potency [15] | Potency [16]

CC(C)(C)CC(C)(C)c1ccc(Nc2ccc(C(C)(C)CC(C)(C)C)cc2)cc1
inactive: activity change, negative = cytotoxicity [1] -7.52% [at 5.95 µM] | viability change, negative = cytotoxic [17] 2.44% [at 6.26 µM] | ratio activity, negative = inhibition [3] -4.33% [at 6.26 µM] | viability change, negative = cytotoxic [18] -9.89% [at 5.95 µM] | activity change, negative = cytotoxicity [6] 1.78% [at 5.95 µM] | activity change, negative = cytotoxicity [9] 10.9% [at 5.95 µM] | viability change, negative = cytotoxic [10] 20.6% [at 6.95 µM] | activity, negative = cytotoxic [11] -7.48% [at 6.95 µM] | activation [12] -2.77% [at 6.95 µM] | activity, negative = cytotoxicity [13] -0.0922% [at 8.39 µM] | activity change, negative = inhibition [14] 1.61% [at 8.39 µM] | viability change, negative = cytotoxic [15] -3.55% [at 6.97 µM] | activation [16] 15.6% [at 6.97 µM] | activation [19] 3.93% [at 6.98 µM]

Cc1ccc(C(=O)O)cc1
inactive: Potency [1] | Potency [2] | Potency [17] | Potency [3] | Potency [4] | Potency [18] | Potency [5] | Potency [6] | Potency [9] | Potency [10] | Potency [11] | Potency [12] | Potency [13] | Potency [15] | Potency [16] | Potency [19]

CCC(CC)(CC(=O)Nc1cccc(/C=C/c2nc(C3CCC3)cs2)c1)C(=O)O
inactive: Potency [1] | Potency [17] | Potency [3] | Potency [4] | Potency [5] | Potency [6] | Potency [9] | Potency [11] | Potency [12] | Potency [13] | Potency [14] | Potency [15] | Potency [16]

Cl[Si](Cl)(c1ccccc1)c1ccccc1
inactive: Potency [1] | Potency [2] | Potency [4] | Potency [18] | Potency [5] | Potency [6] | Potency [7] | Potency [8] | Potency [9] | Potency [11] | Potency [20] | Potency [13] | Potency [14] | Potency [15] | Potency [16] | Potency [19]

Cc1cc(-n2nc3ccc(Cl)cc3n2)c(O)c(C(C)(C)C)c1
inactive: Potency [1] | Potency [2] | Potency [17] | Potency [3] | Potency [4] | Potency [18] | Potency [6] | Potency [7] | Potency [8] | Potency [9] | Potency [10] | Potency [11] | Potency [20] | Potency [13] | Potency [14] | Potency [15] | Potency [16] | Potency [19]

Nc1ccc(C(=O)O)c(O)c1
inactive: Potency [1] | Potency [2] | Potency [17] | Potency [3] | Potency [4] | Potency [18] | Potency [5] | Potency [6] | Potency [9] | Potency [11] | Potency [20] | Potency [13] | Potency [14] | Potency [15] | Potency [16] | Potency [19]

C=CC(=O)OCCOC(=O)C=C
inactive: Potency [17] | Potency [6] | Potency [8] | Potency [9] | Potency [10] | Potency [11] | Potency [12] | Potency [13] | Potency [15] | Potency [16]

Oc1ccccc1O
active: Potency [14] 8.74 µM and 27.3 µM
inactive: Potency [1] | Potency [3] | Potency [18] | Potency [6] | Potency [7] | Potency [8] | Potency [9] | Potency [10] | Potency [11] | Potency [20] | Potency [13] | Potency [15] | Potency [16] | Potency [19]

Cc1cc(C(C)(C)C)cc(C)c1CC1=NCCN1
inactive: Potency [1] | Potency [2] | Potency [17] | Potency [4] | Potency [18] | Potency [5] | Potency [6] | Potency [9] | Potency [11] | Potency [20] | Potency [13] | Potency [14] | Potency [15] | Potency [16] | Potency [19]

CC1(C)CCC[C@]2(C)[C@H]3CCO[C@]3(C)CC[C@@H]12
inactive: Potency [1] | Potency [2] | Potency [17] | Potency [3] | Potency [18] | Potency [6] | Potency [7] | Potency [9] | Potency [11] | Potency [20] | Potency [13] | Potency [14] | Potency [15] | Potency [16] | Potency [19]

C1CCC(SSC2CCCCC2)CC1
inactive: Potency [1] | Potency [2] | Potency [17] | Potency [3] | Potency [6] | Potency [9] | Potency [10] | Potency [11] | Potency [20] | Potency [13] | Potency [14] | Potency [15] | Potency [16] | Potency [19]

O=C1CCCCCCCCCCCCCCCO1
inactive: Potency [1] | Potency [2] | Potency [17] | Potency [3] | Potency [4] | Potency [5] | Potency [6] | Potency [9] | Potency [10] | Potency [11] | Potency [20] | Potency [13] | Potency [14] | Potency [15] | Potency [16] | Potency [19]

Oc1c(I)cc(Cl)c2cccnc12
active: Potency [9] 5.49 µM | Potency [14] 54.4 µM
inactive: Potency [18] | Potency [6] | Potency [7] | Potency [10] | Potency [11] | Potency [12]
